Assay outcomes from PubChem.
G9a inh: qHTS Assay for Inhibitors of Histone Lysine Methyltransferase G9a; Histone-lysine N-methyltransferase EHMT2 (Homo sapiens), Q96KQ7; G9a H3K9 monomethylation, AlphaScreen, 2 h; Potency, µM (series often up to 102 µM), inactives show at the highest dose activity, negative = inhibition, actives largely listed as inhibitors; 8.8% of 350,000 active; AID 504332, 2011; note: potency is the fitted concentration of half-maximal effect; % is set by controls: 0 for no effect and ±100 for the full control effect; nearly all actives have a fitted effect of over 75% in size
Target sequence (Q96KQ7 913-1193 limits assumed): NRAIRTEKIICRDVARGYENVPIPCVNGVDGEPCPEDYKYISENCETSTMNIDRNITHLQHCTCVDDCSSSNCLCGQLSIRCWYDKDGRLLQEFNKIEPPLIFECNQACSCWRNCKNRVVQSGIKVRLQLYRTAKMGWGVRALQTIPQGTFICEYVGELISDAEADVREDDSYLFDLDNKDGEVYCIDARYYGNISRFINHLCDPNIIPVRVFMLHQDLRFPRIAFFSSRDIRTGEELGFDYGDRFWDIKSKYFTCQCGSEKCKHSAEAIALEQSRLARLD
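Enzyme 20 nM + cpd, 15 min RT; add b-H3K9 pep 500 nM / SAM 20 uM; 2 h RT; anti-H3K9me1 Ab 0.5 ug/mL + SA donor / anti-rabbit acceptor beads 20 ug/mL each, 10 min; AlphaScreen read.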
BAZ2B block: qHTS Assay for Inhibitors of BAZ2B; 4.4% of 360,000 active; AID 504333, 2011; AlphaScreen BAZ2B-H3K14Ac peptide displacement; Potency, µM (series often up to 114 µM), inactives show top-dose activity change, negative = inhibition, hits mostly inhibitors; Bromodomain adjacent to zinc finger domain protein 2B (Homo sapiens), Q9UIF8; note: potency is the fitted concentration of half-maximal effect; % is set by controls: 0 for no effect and ±100 for the full control effect; nearly all actives have a fitted effect of over 60% in size
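Multi-concentration screen (max 110 uM) measuring displacement of acetylated histone H3 peptide from BAZ2B by AlphaScreen, using 50 nM protein, 50 nM peptide and 10 ug/mL streptavidin donor plus Ni-chelate acceptor beads.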
HP1b binding inh: HTS for Inhibitors of HP1-beta Chromodomain Interactions with Methylated Histone Tails; AlphaScreen HP1-beta / biotin-H3K9me3 peptide binding; Potency, µM (series often up to 114 µM), without a hit: at the highest dose activity change, negative = inhibition, hits mostly inhibitors; 0.56% of 390,000 active; AID 540317, 2011; note: potency is the fitted concentration of half-maximal effect; nearly all actives have a fitted effect of over 70% in size
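Compound inhibition of the preformed complex between 50 nM HP1-beta and 50 nM biotinylated H3K9me3 peptide was read by AlphaScreen. Buffer was PBS pH 7.4 with 0.01% Tween-20. Incubations ran 30 min at room temperature, with 10 ug/mL donor/acceptor beads.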
PI5P4K alpha inh: qHTS for Inhibitors of phosphatidylinositol 5-phosphate 4-kinase (PI5P4K); Phosphatidylinositol 5-phosphate 4-kinase type-2 alpha (Homo sapiens), P48426; PI5P4Kalpha enzyme, ADP-Glo luminescence, 60 min; active compounds read low; max response, %; 1.2% of 330,000 active; AID 652105, 2013; active = max response of -50% or lower; inconclusive = between -30% and -50%; inactive = -30% or higher; note: value at the top dose of about 77 µM; % is set by controls: 0 for no effect and ±100 for the full control effect
Target sequence (P48426 whole entry, looked up): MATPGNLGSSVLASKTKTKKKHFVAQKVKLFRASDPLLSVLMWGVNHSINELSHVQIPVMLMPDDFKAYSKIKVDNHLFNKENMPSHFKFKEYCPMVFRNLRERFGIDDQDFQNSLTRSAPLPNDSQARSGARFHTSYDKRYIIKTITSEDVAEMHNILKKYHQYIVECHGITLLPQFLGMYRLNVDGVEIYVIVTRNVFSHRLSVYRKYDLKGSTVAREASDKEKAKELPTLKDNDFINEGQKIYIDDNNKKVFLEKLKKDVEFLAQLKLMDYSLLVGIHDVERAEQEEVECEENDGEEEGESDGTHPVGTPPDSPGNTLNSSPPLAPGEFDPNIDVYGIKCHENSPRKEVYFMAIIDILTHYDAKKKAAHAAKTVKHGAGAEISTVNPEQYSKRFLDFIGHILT
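ADP-Glo luminescence end-point read after a 60 min room-temperature kinase reaction of PI5P4Kalpha plus substrate, initiated with ATP at 5 microM final. Buffer: 0.038 M HEPES pH 7.4, EGTA, 0.1% CHAPS, 5% DMSO.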
L3MBTL1 inh: qHTS Assay for the Inhibitors of L3MBTL1 | Potency, µM (series often up to 57.1 µM), inactives show at the highest dose activity, negative = inhibition, most hits filed as inhibitors | AID 485360, 2010 | AlphaScreen L3MBTL1–H3K9me1 peptide binding | Lethal(3)malignant brain tumor-like protein 1 (Homo sapiens), Q9Y468 | 0.66% of 230,000 active; note: potency is the fitted concentration of half-maximal effect; % is set by controls: 0 for no effect and ±100 for the full control effect; nearly all actives have a fitted effect of over 60% in size
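AlphaScreen assay: L3MBTL1 (50 nM final) was preincubated 30 min at room temperature with biotinylated H3(1-15)K9me1 peptide (75 nM final), then 30 min with library compounds; streptavidin donor and nickel chelate acceptor beads (10 ug/mL final) added, 30 min dark.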
JMJD2A Tudor inh: qHTS Assay for Inhibitors of JMJD2A-Tudor Domain; Lysine-specific demethylase 4A (Homo sapiens), O75164; AlphaScreen JMJD2A-Tudor / H3K4me3 peptide binding; Potency, µM (top dose mostly 114 µM), inactives show at the top dose activity change, negative = inhibition, actives largely listed as inhibitors; 4.4% of 390,000 active; AID 504339, 2011; note: potency is the fitted concentration of half-maximal effect; % is set by controls: 0 for no effect and ±100 for the full control effect; nearly all actives have a fitted effect of over 50% in size
* = called active by the depositor; ? = inconclusive; . = no result shown; ! = not confirmed by another sample; [ ] = dose if it differs, or a comment. The list is not random: actives were taken first. Their share in the collection is about 11%. Unless noted, calls come from the whole dose curve; as a rule, active = well fitted inhibition curve with a large enough effect; inconclusive = small, poorly fitted or top-dose-only effect; inactive = no such curve, though single readings can be large or run the other way.

SMILES	G9a inh	BAZ2B block	HP1b binding inh	PI5P4K alpha inh	L3MBTL1 inh	JMJD2A Tudor inh
Cc1ccc(S(=O)(=O)Nc2ccc(N=Nc3ccc(O)cc3)cc2)cc1	-19%[59 µM]	45µM*	?	-14	-8%	?
COc1ccc(/C=N/NC(=O)c2ccoc2C)cc1O	-15%[59 µM]	-6%	-3%	-11	-10%	-18%
CCN(CC)CCN1C(=O)C(=O)/C(=C(/O)c2cnn(-c3ccccc3)c2C)C1c1cccnc1 (stereo unspecified)	-6%[12.7 µM]	-9%	22%	-5	.	-5%
O=C(O)CC(C(=O)OCCOc1ccccc1)N1CCOCC1 (stereo unspecified)	79µM*	-19%	12%	1	.	?
CCC(=O)N1CCc2cc(CNS(=O)(=O)c3ccc(Cl)s3)ccc21	14%[59 µM]	-1%	8%[57 µM]	.	.	-14%
CCOc1cccc2cc(-c3nc4sc5c(c4c(=O)[nH]3)CCC(C)C5)c(=O)oc12 (stereo unspecified)	-9%[59 µM]	-13%	39%	.	.	-9%
CSc1ccc2c(c1)C(N1CCN(C)CC1)Cc1ccccc1S2 (stereo unspecified)	18µM*!	?	-33%	26	-27%	63µM*
Cn1c(CN2CCOCC2)nnc1SCC(=O)Nc1cccc(C(F)(F)F)c1	-13%[59 µM]	1%	11%	4	.	-10%
CC(=O)CSc1nc2cc3c(cc2cc1C#N)OCCO3	1µM*	-22%	21%	-16	.	-9%
O=C(O)CSc1c2c(nc3cc(C(=O)Nc4cccc(C(F)(F)F)c4)ccc13)CCC2	40µM*	71µM*	17%	?	.	79µM*
CCc1ccc(C2c3c(oc4ccc(C)cc4c3=O)C(=O)N2c2nc(C)c(C)s2)cc1 (stereo unspecified)	6%[59 µM]	-1%	26%	.	.	3%
N#Cc1nc(COc2ccccc2)oc1N1CCOCC1	-3%[12.7 µM]	-5%	21%	0	-11%	3%
CCCNc1ncnc2c1c(-c1ccccc1)cn2-c1ccccc1	0%[59 µM]	2%	31%	.	.	-28%
CCc1ccc2oc(C(=O)Nc3cc(Cl)ccc3OC)cc(=O)c2c1	-5%[59 µM]	0%	11%	.	.	-14%
CC(C)(C)OC(=O)N1CCC(c2c(C(=O)N3CCN(c4ncccn4)CC3)cnn2-c2ccc(F)cc2)CC1	4%[59 µM]	10%[57.1 µM]	22%	.	.	-13%
CCN1C(=O)S/C(=C/c2ccc(Sc3nc4ccccc4[nH]3)o2)C1=O	11µM*	-2%	18%	-2	-8%	-24%
Cc1csc(NC(=O)c2cc(-c3ccccc3)nc3ccccc23)n1	71µM*	-33%	-9%	10	-13%	-32%
CCCCCOc1ccccc1CN1C(=O)C(=O)c2cc(C)ccc21	8.9µM*	6.3µM*	?	.	.	18µM*
CNC(=O)COc1ccc(NC(=O)CCn2nc(-c3ccc(C)cc3)c3ccccc3c2=O)cc1	4%[59 µM]	2%[57.1 µM]	37%	.	.	-1%
CC1CCC(NC(=O)c2ccc3c(c2)N(Cc2ccccc2F)C(=O)c2ccccc2S3=O)CC1 (stereo unspecified)	-5%[59 µM]	-18%	39%	.	.	-6%
Cc1cccc(Nc2nc(N)nc(CN3CCN(c4ccccc4F)CC3)n2)c1	.	.	-17%	.	.	45µM*
COCCn1nnnc1C(c1cc2cc(C)ccc2[nH]c1=O)N1CCCCCC1 (stereo unspecified)	4.5µM*	-4%	24%	.	1%	-19%
N#C/C(=C\c1cccs1)C(=O)NCc1cccnc1	16%	-3%	44%	0	4%	-2%
O=C(Nc1cccc(-c2nc3cccnc3s2)c1)c1cccc(Br)c1	18µM*	-18%	7%	.	.	-28%
CCOC(=O)Cc1ccc(NC(=O)N2CCc3c(sc4c3CCCC4)C2c2ccc(F)cc2)cc1 (stereo unspecified)	-23%[59 µM]	-23%	-12%	.	.	-26%
SMILES	G9a inh	BAZ2B block	HP1b binding inh	PI5P4K alpha inh	L3MBTL1 inh	JMJD2A Tudor inh
Cc1cccc(C)c1NC(=S)NC(=O)c1ccc(Br)o1	40µM*	?	-14%	?	-11%	-13%[11.4 µM]
CS(=O)(=O)N(CC(=O)N1CCN(Cc2ccc3c(c2)OCO3)CC1)Cc1ccc(Cl)cc1	?	56µM*	7%	.	.	-27%
COc1ccccc1N1CCN(C(=O)CSc2ncccc2-c2nc3ccccc3[nH]2)CC1	45µM*	-36%	39%	.	.	-31%
FC(F)(F)c1ccccc1CNCc1ccc2c(c1)OCO2	-63%	?	?	-1	.	20µM*
O=C1c2ccccc2C(=O)C1(c1ccccc1)N1CCN(c2cccc(Cl)c2)CC1	6.3µM*	?	-18%	.	.	?
CCn1c2ccccc2c2cc(N)ccc21	5.6µM*	-32%	?	-23	-4%	?
O=c1c2ccccc2[nH]c(=S)n1CCCN1CCOCC1	18µM*	-33%	31%	1	.	-24%
COc1ccc(NC(=O)CNC(=O)C2CCCCC2)cc1	.	-2%	43%	1	.	-14%
O=C1CC(c2ccco2)CC2=C1C1c3ccccc3C(=O)N1c1ccccc1N2 (stereo unspecified)	18µM*	?	-12%	-3	-18%[11.4 µM]	-23%
CCOC(=O)c1c(N2C(=O)C3C4C=CC(O4)C3C2=O)sc2c1CCCC2 (stereo unspecified)	1.8µM*	-2%	?	-26	.	56µM*
COc1cc(-c2noc(C)c2C(=O)NCCc2cccs2)cc(OC)c1OC	.	.	46%	3	6%	-7%
Cc1cccc(CNC(=O)Cn2nc(C)c3nn(-c4ccc(Cl)cc4)c(C)c3c2=O)c1	2%[59 µM]	1%	28%[57 µM]	.	.	-2%
COCCn1nnnc1C(c1cc2cc(C)cc(C)c2[nH]c1=O)N1CCN(c2ccccc2F)CC1 (stereo unspecified)	3.2µM*	-4%	10%	.	-6%[11.4 µM]	-24%
CCn1c(C)c(C)c2cc(C(=O)NCCCN3CCCCCC3)ccc21	?	56µM*	-19%	-10	.	56µM*
Cc1cccc(CN2C(=O)c3ccccc3Sc3ccc(C(=O)NC4CCCCC4)cc32)c1	5%[59 µM]	23%	66%	.	.	-26%
Cc1ccc2c(c1)c(-c1csc(N)n1)c(C)n2C	45µM*	?	?	-10	.	?
COC(=O)c1ccc(C(=O)Nc2ccc(N)cc2N)cc1	45µM*	?	-1%	-19	-21%	-26%
CC(C)Cn1c(SCc2nc3ccccc3c(=O)[nH]2)nc2ccccc2c1=O	2%	89µM*	17%	.	9%	-8%
